Laboratory results taken from publication PMC4336329 (PLoS ONE, 2015).
In all, about 310,000 compounds went through this assay and about 14,000 (4.5%) showed an effect of 50% or more. Effects have a minus sign here. The sample holds strong results, similar compounds and a random draw of the others, so the mix is not that of the screen.

Target: human ether-à-go-go-related gene (hERG) potassium channel (human, UniProt Q12809)
Experiment: primary screen, population patch clamp on CHO cells stably expressing hERG; higher = less effect of the substance
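Also: peak tail current of the secondary pulse compared with the same well before compound.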

Chain of human ether-à-go-go-related gene (hERG) potassium channel (Q12809 whole entry, looked up): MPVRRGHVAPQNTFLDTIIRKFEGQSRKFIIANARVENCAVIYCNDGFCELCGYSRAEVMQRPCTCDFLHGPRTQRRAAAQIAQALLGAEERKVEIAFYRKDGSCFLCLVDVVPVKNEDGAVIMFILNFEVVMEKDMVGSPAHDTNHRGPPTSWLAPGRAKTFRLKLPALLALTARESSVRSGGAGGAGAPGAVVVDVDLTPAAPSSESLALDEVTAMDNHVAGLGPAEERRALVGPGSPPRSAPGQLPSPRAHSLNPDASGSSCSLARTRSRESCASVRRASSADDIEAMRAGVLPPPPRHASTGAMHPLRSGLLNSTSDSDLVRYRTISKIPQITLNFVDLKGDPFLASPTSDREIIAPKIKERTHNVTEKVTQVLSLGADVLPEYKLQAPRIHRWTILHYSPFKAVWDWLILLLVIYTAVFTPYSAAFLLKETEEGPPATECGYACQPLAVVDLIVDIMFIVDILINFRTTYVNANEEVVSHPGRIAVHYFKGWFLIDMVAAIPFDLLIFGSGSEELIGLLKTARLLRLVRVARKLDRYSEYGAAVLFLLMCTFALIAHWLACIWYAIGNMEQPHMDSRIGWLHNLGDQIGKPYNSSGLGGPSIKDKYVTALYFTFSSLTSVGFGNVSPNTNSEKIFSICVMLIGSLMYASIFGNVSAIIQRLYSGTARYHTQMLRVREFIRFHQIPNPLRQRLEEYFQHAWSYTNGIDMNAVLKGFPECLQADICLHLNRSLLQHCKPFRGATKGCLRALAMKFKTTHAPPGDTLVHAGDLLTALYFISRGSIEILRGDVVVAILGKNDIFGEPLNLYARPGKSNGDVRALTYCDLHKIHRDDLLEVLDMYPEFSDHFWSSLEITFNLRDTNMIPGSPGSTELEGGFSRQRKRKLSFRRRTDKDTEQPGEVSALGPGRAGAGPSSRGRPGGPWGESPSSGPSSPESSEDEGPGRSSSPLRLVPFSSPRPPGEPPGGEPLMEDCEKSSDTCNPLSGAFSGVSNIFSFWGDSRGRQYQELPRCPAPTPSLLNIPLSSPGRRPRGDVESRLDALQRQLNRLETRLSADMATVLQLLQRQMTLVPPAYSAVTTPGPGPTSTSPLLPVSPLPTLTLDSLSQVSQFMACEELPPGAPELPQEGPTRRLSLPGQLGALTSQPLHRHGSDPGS

Row | SMILES | hERG current change (%, negative = inhibition) at 10uM
1 | O=C(Cn1cc[n+](CC(=O)c2ccc(Cl)cc2Cl)c1)c1ccc(Cl)cc1Cl.[Br-] | -61.5%
2 | CC1(C)Cc2cccc(OCC(=O)N3CCN(c4cccc(Cl)c4)CC3)c2O1 | -4.1%
3 | CCC(CC)C(=O)Nc1cccc(C(=O)Nc2ccc(S(N)(=O)=O)cc2)c1 | 10.8%
4 | C/C(=N\NC(=O)C(C)Sc1ccccc1)c1ccc([N+](=O)[O-])cc1 (centres unmarked) | -3.27%
5 | COc1ccc(CNc2ncc(-c3ccc(F)cc3)n2C)cc1OC.O=C(O)C(=O)O | -65.2%
6 | CC1Cc2nc(SCC(=O)Nc3nccs3)n(Cc3ccccc3)c(=O)c2S1 (centres unmarked) | 2.84%
7 | Cc1ccc(C2C(N)C(=O)N2c2ccc(C)cc2)cc1 (centres unmarked) | -5.54%
8 | CCCCc1ccc(N2C(=NC(=O)C3CCCO3)SC3CS(=O)(=O)CC32)cc1 (centres unmarked) | -56.5%
9 | O=C(C1CCN(c2nc3ccc(Br)cc3s2)CC1)N1CCC2(CC1)OCCO2 | -62.3%
10 | Cn1c(N2CCC(C(N)=O)CC2)nc2c1c(=O)n(Cc1ccc(Cl)cc1)c(=O)n2C | -58.5%
11 | Nc1cc(=O)[nH]c(SCc2csc(-c3ccccc3)n2)n1 | -3.63%
12 | CC(=O)c1ccc(N(CC(=O)NCCc2ccccc2)C(=O)c2csnn2)cc1 | -52.4%
13 | CC(C)(/C=N/O)N(O)C=C1C=CC(=O)C=C1 | 5.81%
14 | O=[N+]([O-])c1ccc(N=Nc2ccc(O)cc2O)cc1 | 28.4%
15 | CC1CCC(NS(=O)(=O)c2ccc(N3CCCC3=O)cc2)CC1 (centres unmarked) | 1.51%
16 | CC1Cn2c(nc(=O)c3c2NCN(CCc2ccccc2)C3)S1 (centres unmarked) | 13.5%
17 | Cc1ccc(S(=O)(=O)NCc2ccc(N3CCN(C(=O)OC(C)(C)C)CC3)cc2)cc1 | 9.55%
18 | C#Cc1ccc([C@H]2C=C(C(=O)N3CCN(Cc4ccccc4)CC3)O[C@@H](OCC)[C@@H]2CCCO)cc1 | -19.6%
19 | Cc1ccc(NC(=O)C2CCN(S(=O)(=O)c3c(C)noc3/C=C/N(C)C)CC2)cc1 | -5.19%
20 | O=C(O)c1cccc(N(CCO)CCO)c1 | -1.13%
21 | COc1ccc(NC(=O)CSc2nc3ccccc3c(=O)n2CCNC(C)=O)c(OC)c1 | -25.1%
22 | CN(CC(=O)Nc1ccccc1Cl)C(=O)c1ccc(N2CCCCCC2)c([N+](=O)[O-])c1 | -20.2%
23 | CCOC(=O)C(=CNNc1cccc(Cl)c1)C(=O)OCC | 15.5%
24 | O=[N+]([O-])C(C1CCS(=O)(=O)C1)C1CCS(=O)(=O)C1 (centres unmarked) | 11.9%
25 | Cc1ccc(C2=NOC(C)(c3nnc(Cc4ccccc4)o3)C2)cc1 (centres unmarked) | -15.2%
26 | COc1cccc(C(=O)C2CCCN(Cc3c(C)n(C)n(-c4ccccc4)c3=O)C2)c1 (centres unmarked) | -21.2%
27 | CC(=O)Nc1ccccc1NC(=O)C/C(C)=N/NC(=O)C(=O)N1CCCCC1 | -13.3%

Row | SMILES | hERG current change (%, negative = inhibition) at 10uM
28 | CCCC(=O)Nc1ccc2c(c1)nc1n2CCOC1 | 6.13%
29 | O=C(Nc1ccc2c(c1)OCO2)N1CCN(c2ccccc2Cl)CC1 | -32.3%
30 | O=C(NCCc1ccc(F)cc1)c1ccc2c(=O)n3c(nc2c1)CCC3 | -45.7%
31 | Cc1ccc(S(=O)(=O)N(C)CC(=O)NCCCn2ccnc2)cc1 | 9.92%
32 | CCCc1nc2c(C)ccc(C)c2c(N)c1CC | -62.5%
33 | O=C(COC(=O)c1cc([N+](=O)[O-])ccc1N1CCOCC1)c1ccccc1 | -20.1%
34 | COc1ccc(CN2CC(=O)N(c3ccc(C)c(C)c3)C2=S)cc1OC | 12.2%
35 | COCCNCCCCOc1ccccc1-c1ccccc1.O=C(O)C(=O)O | -27.5%
36 | CCn1c(C)nnc1SCC(=O)Nc1ccc(Cl)cc1 | 10.3%
37 | Cc1cccc(-c2nnc(SCC#N)n2-c2cccc(Cl)c2)c1 | -62.5%
38 | CCOC(=O)C1C(=O)NC(C)C1c1ccccc1 (centres unmarked) | -4.44%
39 | Cc1ccccc1C(=O)NC1CCN(Cc2nnnn2CCc2ccccc2)CC1 | -8.14%
40 | Brc1ccc(OCCCOc2cccc3cccnc23)cc1 | 6.35%
41 | CC(=O)Nc1ccccc1C(=O)OCC(=O)c1ccccc1Cl | -12%
42 | COc1ccc(CNCc2cn(-c3cccc(F)c3)nc2-c2ccc(C)o2)cc1 | -55.5%
43 | NC(=S)N/N=C1\c2ccccc2-c2c(C(=O)O)cccc21 | 12.7%
44 | O=C(Nc1ccc2oc(=O)ccc2c1)c1cc([N+](=O)[O-])ccc1N1CCOCC1 | -41.8%
45 | O=C(Cn1c(=O)n(Cc2ccco2)c(=O)c2ccccc21)NCC1CCCO1 (centres unmarked) | 2.5%
46 | Cc1ccc(C)c(N2CCN(C(=O)CN(C)S(=O)(=O)c3ccc4c(c3)CCC(=O)N4)CC2)c1 | -41.5%
47 | COC(=O)c1ccc(CSc2nnc(CS(=O)Cc3ccc(Br)cc3)n2-c2ccccc2)cc1 (centres unmarked) | -12%
48 | O=C(NC(=S)Nc1ccc2[nH]c(=O)[nH]c2c1)c1ccccc1[N+](=O)[O-] | -8.83%
49 | COc1cccc(C(=O)NCCSCc2ccccc2Cl)c1 | -53.2%
50 | Cc1ccc(C(=O)c2cc([N+](=O)[O-])ccc2N2CCOCC2)cc1C | -17%
51 | Cc1ccc(C)c(-c2ccc(=O)n(Cc3c(F)cccc3Cl)n2)c1 | 3.88%
52 | O=c1c2ccccc2n2c(=S)[nH]nc2n1-c1ccccc1 | 38.4%
53 | O=c1[nH]c(C2CCN(S(=O)(=O)c3ccc(S(=O)(=O)NC4CC4)cc3)CC2)nc2c1nnn2Cc1ccc(F)cc1 | 3.81%
